The test system of assay [1] is Nanoluciferase (engineered Oplophorus gracilirostris luciferase). Description: Primary Nanoluciferase (NLuc) qHTS assay for identification of artifact compounds. (AID 1845222). Also: potency is read from the fitted curve at half-maximal effect.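 As to activity, negative = inhibition: 0% = DMSO and -100% = no enzyme.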 The essentials: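 Luminescence read-out of secreted NLuc in S16 cell conditioned medium (1:55); compounds tested with 15 min RT preincubation, then Nano-Glo substrate 1:100, 5 min. % inhibition vs no-enzyme and DMSO controls, 4-parameter Hill fit.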
(In general: In qHTS, concentration-response curves come from the screen itself.)

The nature of assay [2]: Primary redox qHTS assay for identification of artifact compounds. (AID 1845223).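 Also: 0% = DMSO and 100% = reference compound.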 The essentials:
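Amplex Red (25 uM) and HRP (250 mU/mL) in HBSS, with compounds for 15 min, then 250 uM DTT for 30 min, room temperature, dark. Fluorescence 525/598 nm read; normalized to DMSO and 10 uM DA3003; Hill fit.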

Assay [3] can be described thus: qHTS drug screen for cell cycle checkpoint inhibitors in PARPi-resistant BRCA-mutant ovarian cancer cell lines. (AID 1963452; calls by dose curve). The note with it: PEO1/OlaR viability, CellTiter-Glo luminescence, 96 h, stronger effect = lower value. The essentials:
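PEO1, PEO4 and PEO1/OlaR ovarian cancer cells, 600 per well, exposed 96 h at 37C to a dilution series. Viability read by CellTiter-Glo luminescence, normalized to DMSO and empty wells; activity summarized as Z-AUC.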

The nature of assay [4]: qHTS profiling for inhibitors of Plasmodium falciparum proliferation (AID 504749). Also: nearly all actives have a fitted effect of over 60% in size. Also: potency is read from the fitted curve at half-maximal effect.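 As to activity, negative = inhibition: 0% = DMSO vehicle and full inhibition = artemisinin control.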 The note with it: P. falciparum in erythrocytes, SYBR Green DNA, 72 h, at 28.7 µM (top of the series). The essentials: (§1)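 P. falciparum-infected erythrocytes (0.3% parasitemia, 2.5% hematocrit final) were exposed to compounds for 72 h at 37 C in 5% CO2, then lysed with SYBR Green buffer overnight at room temperature; parasite DNA fluorescence was normalized to artemisinin and DMSO controls.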

The next assay deals with 3D7. The assay is described as above. The note with it: P. falciparum in erythrocytes, SYBR Green DNA, 72 h; series mostly up to 28.7 µM. The essentials: as §1
In another assay the test system is 7G8. Described as above. The conditions noted are these: P. falciparum in erythrocytes, SYBR Green DNA, 72 h; series mostly up to 28.7 µM. The essentials:
as §1

The subject of a further assay is AA1029. The description is as above. The conditions noted are these: P. falciparum in erythrocytes, SYBR Green DNA, 72 h; series mostly up to 28.7 µM. The essentials: as §1
For a further assay, the system named is AS120. The description is as above. The note with it: P. falciparum in erythrocytes, SYBR Green DNA, 72 h; series mostly up to 28.7 µM. The essentials: as §1
Another assay deals with ATS189. The description is as above. The note with it: P. falciparum in erythrocytes, SYBR Green DNA, 72 h; series mostly up to 28.7 µM. The essentials: as §1
For the next assay, the system named is ATS95. Described as above. The note with it: P. falciparum in erythrocytes, SYBR Green DNA, 72 h; series mostly up to 28.7 µM. The essentials:
as §1

In a further assay the test system is C2A. The description is as above. The note with it: P. falciparum in erythrocytes, SYBR Green DNA, 72 h; series mostly up to 28.7 µM. The essentials:
as §1

In assay [5] the target is Cytochrome P450 3A4 (Homo sapiens) (UniProt P08684). As to the kind of experiment: qHTS for inhibitors of CYP3A4 against the NCATS DSHEA and TCM libraries (AID 1919971).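 Also: % is scaled to controls: 0 for no effect and ±100 for the full control effect; inhibition lowers luminescence from luciferin made by CYP3A4.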 The essentials: (§2)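 Light output from converted D-luciferin reports remaining CYP activity. Compounds preincubate with enzyme and substrate for 15 min; NADPH regeneration (1x final) runs the reaction for 30-45 min.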
Chain of Cytochrome P450 3A4 (Homo sapiens) (P08684 whole entry, looked up): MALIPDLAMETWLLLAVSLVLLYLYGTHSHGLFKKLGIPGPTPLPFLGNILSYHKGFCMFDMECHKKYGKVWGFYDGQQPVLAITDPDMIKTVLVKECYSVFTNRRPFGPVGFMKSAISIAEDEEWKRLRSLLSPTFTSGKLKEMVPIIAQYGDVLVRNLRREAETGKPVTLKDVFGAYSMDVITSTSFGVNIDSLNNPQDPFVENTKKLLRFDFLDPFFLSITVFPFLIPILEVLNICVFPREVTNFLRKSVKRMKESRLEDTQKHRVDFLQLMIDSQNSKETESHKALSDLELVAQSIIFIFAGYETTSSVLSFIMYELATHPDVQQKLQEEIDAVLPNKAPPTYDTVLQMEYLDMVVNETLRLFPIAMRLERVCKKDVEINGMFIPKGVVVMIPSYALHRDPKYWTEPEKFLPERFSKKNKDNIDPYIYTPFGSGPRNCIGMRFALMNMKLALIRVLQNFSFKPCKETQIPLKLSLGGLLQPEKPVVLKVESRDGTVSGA

In assay [6] the target is Cytochrome P450 2D6 (Homo sapiens) (UniProt P10635). As to the kind of experiment: qHTS for inhibitors of CYP2D6 against the NCATS DSHEA and TCM libraries (AID 1919972). Also: % is scaled to controls: 0 for no effect and ±100 for the full control effect. The essentials: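 Steps: enzyme plus luciferin substrate dispensed; test substances pinned; 15 min RT; 1x NADPH regenerating solution added, 30–45 min RT protected from light; detection reagent, 30 min RT; luminescence measured. Minus-enzyme wells as background.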
Chain of Cytochrome P450 2D6 (Homo sapiens) (P10635 whole entry, looked up): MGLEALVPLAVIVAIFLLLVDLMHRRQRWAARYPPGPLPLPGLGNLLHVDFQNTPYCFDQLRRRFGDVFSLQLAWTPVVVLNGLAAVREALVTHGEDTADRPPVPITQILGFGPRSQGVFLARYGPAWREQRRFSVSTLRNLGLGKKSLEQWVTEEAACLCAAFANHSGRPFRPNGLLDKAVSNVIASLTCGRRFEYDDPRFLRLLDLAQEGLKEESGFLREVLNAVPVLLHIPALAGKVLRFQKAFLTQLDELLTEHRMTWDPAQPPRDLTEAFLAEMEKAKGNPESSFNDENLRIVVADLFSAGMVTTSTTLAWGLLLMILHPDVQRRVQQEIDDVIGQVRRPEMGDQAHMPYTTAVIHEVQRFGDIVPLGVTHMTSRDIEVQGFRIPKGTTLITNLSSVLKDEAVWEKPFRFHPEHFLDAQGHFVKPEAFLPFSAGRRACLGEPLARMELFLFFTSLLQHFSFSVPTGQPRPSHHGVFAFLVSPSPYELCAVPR

Assay [7] deals with Cytochrome P450 2C19 (Homo sapiens) (UniProt P33261). Description: qHTS for inhibitors of CYP2C19 against the NCATS DSHEA and TCM libraries (AID 1919974).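 Also: luminescence from luciferin released by CYP2C19 oxidation of a pro-luciferin substrate; potency is read from the fitted curve at half-maximal effect.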 The conditions noted are these: CYP2C19 enzyme inhibition, luminescence qHTS. The essentials: as §2
Chain of Cytochrome P450 2C19 (Homo sapiens) (P33261 whole entry, looked up): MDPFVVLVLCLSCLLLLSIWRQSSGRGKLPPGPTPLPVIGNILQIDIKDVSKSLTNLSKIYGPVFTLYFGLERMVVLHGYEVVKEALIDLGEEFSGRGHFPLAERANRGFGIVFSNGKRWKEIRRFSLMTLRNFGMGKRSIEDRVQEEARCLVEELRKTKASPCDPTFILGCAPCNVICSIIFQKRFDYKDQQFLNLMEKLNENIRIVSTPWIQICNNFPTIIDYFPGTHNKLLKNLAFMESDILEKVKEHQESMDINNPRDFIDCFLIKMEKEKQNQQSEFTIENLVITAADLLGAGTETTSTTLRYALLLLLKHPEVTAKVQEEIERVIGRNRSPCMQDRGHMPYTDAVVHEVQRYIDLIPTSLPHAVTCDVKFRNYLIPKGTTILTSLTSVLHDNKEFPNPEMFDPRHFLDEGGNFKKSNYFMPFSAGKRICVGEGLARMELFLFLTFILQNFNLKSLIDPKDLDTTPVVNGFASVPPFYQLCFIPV
A short description of assay [8]: KB-3-1 P-gp reporter qHTS against the NCATS DSHEA and TCM libraries (AID 1919975). Also: 0% is about no effect. The essentials:
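CellTiter-Glo luminescence viability readout; KB-3-1 parental cells, 500/well, attached ~4 h, then compound for ~72 h, 37C, 5% CO2. Bortezomib intraplate control.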

Assay [9] can be described thus: qHTS Counterscreen for compound interference against the NCATS DSHEA and TCM libraries (AID 1919978).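 Also: compounds preincubated with 1 µM D-luciferin or buffer before detection reagent; % of control where 0% means no effect.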 The note with it: firefly luciferase detection reagent interference, luminescence. The essentials:
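Luminescence counterscreen for detection-kit interference: compounds at 19.5 nM–39.8 uM final, 15 min RT with 1 uM D-luciferin or buffer only; detection reagent added, 30 min RT, then read.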

Assay [10] is described as follows: Dual reporter qHTS for agonist of Pregnane X Receptor (hPXR) against the NCATS DSHEA and TCM libraries: Fluorescence readout (AID 1920058). Also: 0% is about no effect. The essentials: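 Measures viability of the PXR reporter HepG2 line by protease-substrate fluorescence (405/540 nm), taken 1 h after CellTiter-Fluor addition. Substances are tested as concentration series over a ~24 h exposure, with rifampicin as agonist control.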

The target of assay [11] is Nuclear receptor subfamily 1 group I member 2 (Homo sapiens) (UniProt O75469). As to the kind of experiment: Dual reporter qHTS for agonist of Pregnane X Receptor (hPXR) against the NCATS DSHEA and TCM libraries: Luminescence readout (AID 1920059). Also: 0% is about no effect. The essentials: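 hPXR-LucHepG2 cells in phenol red-free DMEM with 5% charcoal-stripped FBS, 2000 cells/well, attached 5 h, then exposed 24 h at 37C to compounds; rifampicin as positive agonist control (2.8 nM–92 uM). Luciferase luminescence read.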
Chain of Nuclear receptor subfamily 1 group I member 2 (Homo sapiens) (O75469 whole entry, looked up): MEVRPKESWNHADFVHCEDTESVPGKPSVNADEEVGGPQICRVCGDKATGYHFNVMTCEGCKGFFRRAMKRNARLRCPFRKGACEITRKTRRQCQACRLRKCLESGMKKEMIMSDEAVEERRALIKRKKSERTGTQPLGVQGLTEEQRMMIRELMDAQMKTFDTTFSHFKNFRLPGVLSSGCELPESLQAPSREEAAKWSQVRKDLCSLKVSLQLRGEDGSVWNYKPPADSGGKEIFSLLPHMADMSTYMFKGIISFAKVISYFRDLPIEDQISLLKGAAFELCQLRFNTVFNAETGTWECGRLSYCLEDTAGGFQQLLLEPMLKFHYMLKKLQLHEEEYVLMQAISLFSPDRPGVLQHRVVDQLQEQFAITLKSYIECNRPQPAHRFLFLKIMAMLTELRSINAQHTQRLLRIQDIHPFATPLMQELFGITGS

Assay [12] shares this target. As to the kind of experiment: Dual reporter qHTS for antagonist of Pregnane X Receptor (hPXR) against the NCATS DSHEA and TCM libraries: Luminescence Readout (AID 1920060). Also: 0% is about no effect. The essentials:
(§3)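 Rifampicin-stimulated (2 uM final) hPXR-luciferase HepG2 cells were treated for 24 h with DSNP/TCM substances. Viability came from CellTiter-Fluor fluorescence, reporter activity from ONE-Glo luminescence.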

The nature of assay [13]: Dual reporter qHTS for antagonist of Pregnane X Receptor (hPXR) against the NCATS DSHEA and TCM libraries: Fluorescence Readout (AID 1920061). Also: 0% is about no effect. The essentials:
as §3

Setting [14] is: measured here: PEO1 parental Z-AUC.

Several values for one entry are separate records, joined by “and”; a condition that tells them apart may be missing. Identical values can stand only once. Records with an inconclusive call do not appear. Activity calls are given as the source filed them. Unless noted, calls follow the shape of the dose curve; as a rule, active = well fitted curve in the direction sought with a large enough effect; inconclusive = small, poorly fitted or top-dose-only effect, or another doubt; inactive = no such curve, though single readings can be large; an effect the other way counts as inactive or inconclusive.

Consider `CC1(C)[C@@H](O)CC[C@]2(C)[C@H]3C(=O)C=C4[C@@H]5C[C@@](C)(C(=O)O)CC[C@]5(C)CC[C@@]4(C)[C@]3(C)CC[C@@H]12`, for which the Potency entry (in assay [1]; in the assay on 3D7; in the assay on 7G8; with AA1029; in the assay on AS120; with ATS189) was “inactive” each time. The Potency result in the assay on ATS95 and in the assay with C2A was “inactive” throughout. Moreover, in [2], the molecule was called inactive. In addition, the Z-AUC in assay [3] was 0.796 (inactive); in [3] (setting [14]), 1.38; in assay [3] (measured here: PEO4 Z-AUC), 0.997. Besides, the activity, negative = inhibition in assay [4] (parasite line A) is -3.83% (inactive); in assay [4] (parasite line B) it was -0.325% (inactive).

For `CCN(CC)CCCCNc1ncc2cc(-c3c(Cl)cccc3Cl)c(NC(=O)NC(C)(C)C)nc2n1`, in assay [1], the Potency entry was “inactive”. In addition, in [2], the outcome was inactive.

Turning to `O=C(O)c1cc(O)c(O)c(O)c1`, the molecule was classed as inactive in assay [5], in [6], in assay [8], in [10], in [11] and in assay [12]. Moreover, the molecule was called inactive in [13]. Further, the Potency in assay [7] was 3.55 µM (active). In [9], the max response was -2.87% (inactive). In addition, the activity, negative = inhibition was -23.1% (inactive) in [4] (parasite line A) and -29.8% (inactive) in assay [4] (parasite line B). Further, the Potency entry in the assay with AA1029, in the assay on AS120, with ATS189 and with ATS95 was “inactive” throughout.

On to `O=C(Nc1ccc2c(c1)CCN(Cc1ncn[nH]1)C2)c1ccccc1-c1ccc(C(F)(F)F)cc1`, for which the Potency result in assay [1] was “inactive”. Moreover, the molecule was called inactive in assay [2]. For the same molecule, the Z-AUC in assay [3] was -0.0591 (inactive); in [3] (setting [14]), -0.291; in assay [3] (measured here: PEO4 Z-AUC) it was 0.47.

Regarding `O=C(Nc1ccc2[nH]ncc2c1)C1CCC1`, the Potency entry in assay [1] is “inactive”. Also, the result in assay [2] was inactive.

Consider `CN1[C@@H]2CC[C@H]1CC(OC(=O)C(CO)c1ccccc1)C2` (some centres undefined), for which the Potency entry (in assay [1]; with 3D7; in the assay on 7G8; with AA1029; in the assay with AS120; in the assay on ATS189) was “inactive” in each case. Besides, the Potency entry with ATS95 and in the assay on C2A was “inactive” in each case. Also, the molecule was classed as inactive in assay [2]. The activity, negative = inhibition in [4] (parasite line A) was -2.42% (inactive).

Turning to `Fc1ccc2[nH]c(CN3CCN(c4ccccn4)CC3)cc2c1`, in assay [1], the Potency result was “inactive”. For the same molecule, the result in assay [2] was inactive.

For `Cc1ccc2c(n1)Oc1ccc(C(C)C(=O)OCC(=O)N(C)C)cc1C2` (centres undefined), the Potency result in assay [1] is “inactive”. In addition, the call in assay [2] was inactive.

For `O=C(O)CC1CC(c2ccccc2)=NO1` (centres undefined), the Potency entry in [1] was “inactive”. In addition, in assay [2], the molecule was called inactive.

In the case of `CC(=O)SCC(CC(=O)c1ccc(C)cc1)C(=O)O` (centres undefined), the Potency result in assay [1] was “inactive”. Also, in assay [2], the molecule was classed as inactive.

`CN(CCCOc1ccc(Cc2ccccc2)cc1)CCC(=O)O`: the Potency entry in assay [1] was “inactive”.

Consider `O=[N+]([O-])c1ccc(CNc2nc(NCc3cccc(C(F)(F)F)c3)nc3nc[nH]c23)cc1`, for which the Potency result in assay [1] was “inactive”. The molecule was classed as inactive in assay [2].

Turning to `COc1ccc(/C=C/C(=O)Nc2ccccc2C(=O)O)cc1OC`, the Potency in assay [1] is 21.3 µM (active). For the same molecule, the result in assay [2] was inactive. Further, the values for the Z-AUC in assay [3], in assay [3] (setting [14]) and in assay [3] (measured here: PEO4 Z-AUC) were 1.02 (inactive), 1.51 and 0.971, respectively. For the same molecule, the figures for the activity, negative = inhibition in [4] (parasite line A) and in assay [4] (parasite line B) were 3.65% (inactive) and -0.207% (inactive), respectively. Moreover, the Potency entry in the assay with 3D7, in the assay on AA1029, with AS120, in the assay on ATS189, in the assay on ATS95 and in the assay on C2A was “inactive” throughout.

In the case of `CN1[C@@H]2CC[C@H]1CC(OC(c1ccccc1)c1ccccc1)C2` (some centres undefined), the Potency result (in assay [1]; in the assay with 3D7; with C2A) was “inactive” each time. The call in assay [2] was inactive. For the same molecule, the Potency in the assay on 7G8 is 5.62 µM (active) and 7.08 µM (active); in the assay on AS120, 12.6 µM (active); in the assay on ATS95 it was 12.6 µM (active).

These data come from PubChem BioAssay (NCATS).
